The source of these data is the supplement of paper PMC8183993.

Where “and” joins values, the source holds several entries; their conditions need not be identical. Equal values may be shown once. Where a name gives a salt, the structure may show the parent alone. ± gives the standard deviation of the averaged measurements. Over roughly 3,100 compounds, “mean cytoplasmic OPP incorporation (global translation) relative to DMSO” has its median near 100; the lowest 2% begin near 56. Only a selection was taken, and the lowest values are over-represented in it overall.

For this assay, the system named is U2OS. Briefly: mean cytoplasmic OPP incorporation (global translation) relative to DMSO (% of DMSO); higher = more protein synthesis. The settings on record: 10 µM; 24 h. As for the experimental part: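 Primary image-based screen in U2OS cells: compounds at 10 uM for 24 h, then a 1 h o-propargyl-puromycin (OPP) pulse, click labelling, and high-throughput microscopy. Mean cytoplasmic OPP intensity and nuclei count were normalised to DMSO wells within each plate (DMSO = 100) and averaged over triplicate plates.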
As to `CCCCCCCCOC(=O)/C=C/c1ccc(O)c(O)c1` [n-Octyl caffeate], the “mean cytoplasmic OPP incorporation” value amounted to 88.9. As for `CC(C)CC(NC(=O)OCC1c2ccccc2-c2ccccc21)C(=O)O` (stereo not drawn), the “mean cytoplasmic OPP incorporation” value came out at 109. The result for `COCC[n+]1c2c(n(Cc3cnccn3)c1C)C(=O)c1ccccc1C2=O` reads 35. In the case of `Cc1ccc(NC(=O)C(C)C)cc1C1CCN(Cc2ccc(Oc3ccc(F)c(F)c3)cc2)CC1` it was 108; in that of `CCN(CC)CCNC(=O)c1c(C)[nH]c(/C=C2\C(=O)Nc3ccc(Cl)cc32)c1C`, 124. In the case of `CC(C)NCC(O)COc1ccccc1-n1cccc1` (stereo not drawn) [Isamoltane hemifumarate] it was 94.6; in that of `COc1ccc(-c2nc(N3CCOCC3)c3sc(CN(C)c4ncc(C(=O)NO)cn4)cc3n2)cn1`, 86.6; in that of `Brc1ccc(C2CN3CCSC3=N2)cc1` [L-p-Bromotetramisole oxalate], 94.5.

On to `Cc1ccc(NC(=O)c2ccc(CN3CCN(C)CC3)cc2)cc1Nc1nccc(-c2cccnc2)n1` [Imatinib Mesylate], for which the “mean cytoplasmic OPP incorporation” value was 130.

For the compound `Cc1cc(C)c(S(=O)(=O)Nc2ccccc2C(F)(F)F)c(C)c1`, the “mean cytoplasmic OPP incorporation” value worked out at 97.3. In the case of `NS(=O)(=O)c1ccc(NC(=O)Nc2ccc(F)cc2)cc1` it was 98.7. In the case of `NC(N)=NCCC[C@H](NC(=O)[C@@H]1CCCN1C(=O)[C@H](N)Cc1ccccc1)C(=O)CCl` it was 99.7; in that of `O=C(O)c1ccccc1Nc1cccc2c1C(=O)c1cccc(Nc3ccccc3C(=O)O)c1C2=O`, 113; in that of `NCCCCCc1c[nH]cn1` [Impentamine dihydrobromide], 99.3. In the case of `CSc1ccc(/C=C2/C(C)=C(CC(=O)O)c3cc(F)ccc32)cc1` [Sulindac Sulfide] it was 104; in that of `O=C(Nc1ccccc1-c1cn2c(CN3CCNCC3)csc2n1)c1cnc2ccccc2n1`, 48.8; in that of `CCCOC(=O)c1cc(O)c(O)c(O)c1` [N-Propyl gallate], 123. On to `CC(NC(=O)C(Cc1ccccc1)NC(=O)OCc1ccccc1)C(=O)CF` (stereo not drawn), for which the “mean cytoplasmic OPP incorporation” value came out at 101. The result for `CC(/C=C/C(=O)NO)=C\[C@@H](C)C(=O)c1ccc(N(C)C)cc1` [Trichostatin A] reads 66.2 ± 33; that for `CC(C)C[C@@H](C=O)NC(=O)[C@H](CC(C)C)NC(=O)[C@H](CC(C)C)NC(=O)OCc1ccccc1`, 91.4 and 56.1.

Take `O=c1nc2ccccc2c2n1CC(CN1CCN(c3ccccc3)CC1)N2` (stereo not drawn): the “mean cytoplasmic OPP incorporation” value was 101. With `CN1CCCN(C(=O)c2cccc(-c3ccc(/C=C4/C(=O)Nc5ccc(Cl)cc54)o3)c2)CC1`, the “mean cytoplasmic OPP incorporation” value worked out at 55.4. The result for `CN1CCN(C(=O)c2nc3ccc(Cl)cc3[nH]2)CC1` reads 81.1. Consider `COc1ccc(C(=O)NCc2cccnc2)cc1C(=O)NCc1cccnc1` [Picotamide monohydrate], for which the “mean cytoplasmic OPP incorporation” value is 98.8. The result for `O=C(O)Cc1nn(Cc2ccc(Br)cc2F)c(=O)c2ccccc12` [Statil] reads 98.2. In the case of `CCC(=O)NC1CCc2cccc(OC)c2C1` (stereo not drawn) it was 101; in that of `Nc1ccccc1NC(=O)c1ccc(CNC(=O)OCc2cccnc2)cc1` [Entinostat (MS-275, SNDX-275)], 23.5.

For `Cc1cc(Cc2cc(C)cc(C(C)(C)C)c2O)c(O)c(C(C)(C)C)c1`, the “mean cytoplasmic OPP incorporation” value amounted to 103. As for `CC1(C)S[C@@H]2[C@H](NC(=O)Cc3ccccc3)C(=O)N2[C@H]1C(=O)O` [Benzathine benzylpenicillin], the “mean cytoplasmic OPP incorporation” value turned out to be 104.

With `CC1(C)S[C@@H]2[C@H](NC(=O)Cc3ccccc3)C(=O)N2[C@H]1C(=O)O` [Benzylpenicillin sodium], the “mean cytoplasmic OPP incorporation” value was 80.8. The result for `Cc1cc(C(=O)NNCc2ccccc2)no1` [Isocarboxazid] reads 106; that for `CC1(C)OC2=C(C(=O)c3ccccc3C2=O)[C@H](NCc2ccccc2)[C@@H]1O`, 38.9; that for `CC(C)Oc1ccc(-c2c[nH]cc2CN(C)CCN)cc1`, 100.

Consider `CC(CCCCC(=O)Nc1ccc(C(F)(F)F)cc1)NCCc1cnc[nH]1` (stereo not drawn) [HTMT dimaleate], for which the “mean cytoplasmic OPP incorporation” value is 100.

As for `CC1(C)Oc2ccc(C#N)cc2[C@H](N2CCCC2=O)[C@H]1O` [Cromakalim], the “mean cytoplasmic OPP incorporation” value is 98.1. For the compound `FC(F)(F)c1cc(COC2CCCNC2c2ccccc2)cc(C(F)(F)F)c1` [L-733,060 hydrochloride], the “mean cytoplasmic OPP incorporation” value is 108. The result for `CCC(C)[C@H](NS(=O)(=O)c1cccc2ccccc12)C(=O)N[C@H](C=O)Cc1c[nH]c2ccccc12` (stereo partly drawn) reads 102. Regarding `C[n+]1cc2c3c(ccc2c2ccc4cc5c(cc4c21)OCO5)OCO3` [Sanguinarine chloride], the “mean cytoplasmic OPP incorporation” value is 42.4. The result for `COc1ccc2cc3[n+](cc2c1OC)CCc1cc2c(cc1-3)OCO2` [Berberine HCl] reads 106; that for `O=c1[nH]c2cc(Cl)ccc2c(O)c1-c1cccc(Oc2ccccc2)c1`, 103.

With `O=C1NC(=O)c2c1c(-c1ccccc1)cc1[nH]c3ccc(O)cc3c21`, the “mean cytoplasmic OPP incorporation” value was 51.8. As to `CS(=O)(=O)CCNCc1nc(-c2ccc3ncnc(Nc4ccc(OCc5cccc(F)c5)c(Cl)c4)c3c2)cs1`, the “mean cytoplasmic OPP incorporation” value is 102. The result for `N#Cc1cc2c(OCC(O)CN3CCN(C(c4ccccc4)c4ccccc4)CC3)cccc2[nH]1` (stereo not drawn) reads 107. In the case of `CCN(CC)CCCC(C)Nc1c2ccc(Cl)cc2nc2ccc(OC)cc12` (stereo not drawn) [Quinacrine dihydrochloride dihydrate] it was 29.5. In the case of `CCN(CCO)CCCC(C)Nc1ccnc2cc(Cl)ccc12` (stereo not drawn) [Hydroxychloroquine sulfate] it was 102; in that of `CCN(CC)CCCC(C)Nc1ccnc2cc(Cl)ccc12` (stereo not drawn) [Chloroquine], 107; in that of `CCN(CC)CCCC(C)Nc1ccnc2cc(Cl)ccc12` (stereo not drawn) [Chloroquine diphosphate], 105.

Consider `CCN(CCO)CCCC(C)Nc1ccnc2cc(Cl)ccc12` (stereo not drawn) [Hydroxychloroquine], for which the “mean cytoplasmic OPP incorporation” value amounted to 93. In the case of `CCOC(=O)C=Cc1ccc(O)c(OC)c1` [Ferulic acid ethylester] it was 103; in that of `COC(=O)[C@@H](N)CSC/C=C(\C)CC/C=C(\C)CCC=C(C)C` [S-Farnesyl-L-cysteine methyl ester], 95.9. As for `CCC(=O)N1CCN(c2ccc(-n3c(=O)ccc4cnc5ccc(-c6cnc7ccccc7c6)cc5c43)cc2C(F)(F)F)CC1` [Torin 1], the “mean cytoplasmic OPP incorporation” value was 73.

`Nc1ccc(-c2ccc3ncc4ccc(=O)n(-c5cccc(C(F)(F)F)c5)c4c3c2)cn1` [Torin 2]: the “mean cytoplasmic OPP incorporation” value turned out to be 67.6 ± 3.6. In the case of `Cc1nnc(-c2ccc3occ(-c4ccc([S+](C)[O-])cc4)c3c2)o1` (stereo not drawn) it was 105. With `CC[C@H](C)[C@H](N)C1=N[C@H](C(=O)N[C@@H](CC(C)C)C(=O)N[C@H](CCC(=O)[O-])C(=O)N[C@H](C(=O)N[C@H]2CCCCNC(=O)[C@H](CC(N)=O)NC(=O)[C@@H](CC(=O)[O-])NC(=O)[C@H](Cc3cnc[nH]3)NC(=O)[C@@H](Cc3ccccc3)NC(=O)[C@H]([C@@H](C)CC)NC(=O)[C@@H](CCCN)NC2=O)[C@@H](C)CC)CS1.[Zn+2]` [Bacitracin zinc], the “mean cytoplasmic OPP incorporation” value amounted to 107. As for `O=C(O)Cc1ccc(OCCNC[C@H](O)c2ccccc2)cc1` [ZD 2079 hydrochloride], the “mean cytoplasmic OPP incorporation” value was 103. For `CCCCC[C@H](O)/C=C/C=C\CCCCCCCC(=O)O` [13(S)-Hydroxy-9Z,11E-octadecadienoic acid], the “mean cytoplasmic OPP incorporation” value was 99.3.

With `C[C@H](CCC(=O)NCC(=O)O)[C@H]1CC[C@H]2[C@@H]3CC[C@@H]4C[C@H](O)CC[C@]4(C)[C@H]3C[C@H](O)[C@]12C` [Glycodeoxycholic acid], the “mean cytoplasmic OPP incorporation” value worked out at 102. Regarding `O=C(Cc1ccccc1)Nc1nc2ccc(Cl)cc2c2nc(-c3ccco3)nn12`, the “mean cytoplasmic OPP incorporation” value stood at 104. On to `COc1ccc(-c2ccc3ncc4c(c3c2)n(-c2ccc(N3CCNCC3)c(C(F)(F)F)c2)c(=O)n4C)cn1`, for which the “mean cytoplasmic OPP incorporation” value is 33.4 ± 16. The result for `CCCC[C@@H](C=O)NC(=O)[C@H](CC(C)C)NC(=O)OCc1ccccc1` [Calpeptin] reads 106 ± 7.2; that for `CS(=O)(=O)N1CCN(Cc2cc3nc(-c4cccc5[nH]ncc45)nc(N4CCOCC4)c3s2)CC1` [Pictilisib (GDC-0941)], 73.8; that for `Cc1cc(NC(=O)c2cccc(NC(=O)/C=C/CN(C)C)c2)ccc1Nc1nccc(-c2cccnc2)n1`, 96.1. Take `O=S1(=O)c2cccc3cccc(c23)N1CCCN1CCN(c2ccc(F)cc2)CC1` [Fananserin]: the “mean cytoplasmic OPP incorporation” value amounted to 103. In the case of `Cc1ccc(NC(=O)c2ccc(CN3CCN(C)CC3)cc2)cc1Nc1nccc(-c2cccnc2)n1` [Imatinib] it was 120; in that of `Cc1ccc(NC(=O)c2ccc(CN3CCN(C)CC3)cc2)cc1Nc1nccc(-c2cccnc2)n1` [Imatinib mesylate], 121 ± 11; in that of `COc1ccc(CCN2CCN(CCCc3ccccc3)CC2)cc1OC`, 111.

`CC(=O)Nc1ccc(C(=O)Nc2ccccc2N)cc1`: the “mean cytoplasmic OPP incorporation” value turned out to be 57.3 ± 33. The result for `Cc1c(CN2CCN(C(=O)[C@H](C)O)CC2)sc2c(N3CCOCC3)nc(-c3cnc(N)nc3)nc12` [Apitolisib (GDC-0980, RG7422)] reads 50.7; that for `Cc1ccc(NC(=O)c2ccc(CN3CCN(C)CC3)cc2)cc1Nc1nccc(-c2cccnc2)n1` [Imatinib (STI571)], 124. Turning to `Nc1c(O)cc(O)cc1C=Cc1ccc(O)cc1` [Aminoresveratrol sulfate], the “mean cytoplasmic OPP incorporation” value is 100. The result for `Cc1cc(I)ccc1Nc1c(C(=O)NOCC2CC2)cc(F)c(F)c1F` reads 97.5; that for `Nc1nc(Nc2ccc(S(N)(=O)=O)cc2)nn1C(=O)c1c(F)cccc1F`, 50.1; that for `Cc1[nH]c(/C=C2\C(=O)Nc3ccc(S(=O)(=O)N(C)c4cccc(Cl)c4)cc32)c(C)c1C(=O)N1CCN(C)CC1`, 88.9. Consider `CCN(C(=O)CO)[C@H]1CN(/C(=N\C#N)Nc2cccc(OC(F)F)c2)N=C1c1ccc(Cl)c(Cl)c1`, for which the “mean cytoplasmic OPP incorporation” value was found to be 107.

On to `Nc1ccccc1NC(=O)c1ccc(CNc2nccc(-c3cccnc3)n2)cc1` [Mocetinostat (MGCD0103)], for which the “mean cytoplasmic OPP incorporation” value turned out to be 35.5.

Consider `C[C@H](CC[C@@H]1OC1(C)C)[C@H]1CC[C@H]2[C@@H]3CC=C4C[C@@H](O)CC[C@]4(C)[C@H]3CC[C@]12C` [24(S),25-Epoxycholesterol], for which the “mean cytoplasmic OPP incorporation” value worked out at 112. The result for `Cc1cc(C(=O)O)sc1C(N)C(=O)O` (stereo not drawn) reads 104. In the case of `O=C(CCCCCCC(=O)NO)NO` [Suberoyl bis-hydroxamic acid] it was 88.4.
